Assay outcomes (PubChem BioAssay)
Most compounds without a hit are left out; they make up all but 1.8% or so of the library.
697 NFkB inh: inhibitors of PMA/ionomycin-induced NF-kB reporter, 697 cells, primary screen, B-cell NF-kB inhibitor project, cell-based, luminescence, uHTS. inhibition, % at 4 µM. hit rate 0.33% among 330,000. 697 B-cell NF-kB luciferase reporter, 16 h; in the data active = inhibition above about 35%
Beta apoptosis: inhibitors of cytokine-induced beta cell apoptosis, primary screen, luminescence; hit rate 0.8% among 300,000; AID 435005, 2010; INS-1E cytokine-induced death, ATP luminescence, 48 h; percent of positive-control rescue, neutral wells zero; protection from apoptosis, % (test concentration not listed);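 active = Every replicate reaches about 75%, or at least half do and their mean reaches it too, limit read from the data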;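 also: higher means more ATP so stronger rescue from cytokine killing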
Jurkat NFkB inh: inhibitors of induced NF-kB luciferase reporter, primary screen, TCR NF-kB activation inhibitor project, cell-based, luminescence, uHTS; Jurkat, PMA/ionomycin-induced NF-kB luciferase reporter; hit rate 0.53% among 330,000; AID 435003, 2010; inhibition, % at 4 µM; in the data active = inhibition above about 50%
Gli-Sufu block: Gli-Sufu pathway antagonists, primary screen, luciferase luminescence, Sufu-KO-LIGHT cells, uHTS; inhibition, % at 5 µM; hit rate 0.74% among 340,000; AID 588413, 2011; Sufu-KO-LIGHT fibroblasts, Gli luciferase reporter luminescence;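 active = inhibition above about 55%, limit read from the data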
Numbers stand for hits.

For COc1ccc(-c2nncnn2)cc1 the results were 697 NFkB inh inactive, Beta apoptosis inactive, Jurkat NFkB inh inactive and Gli-Sufu block inactive.
Screening CN1CCN(c2ccc(CNS(=O)(=O)c3ccccc3)cc2)CC1 returned 697 NFkB inh inactive, Beta apoptosis inactive, Jurkat NFkB inh inactive and Gli-Sufu block inactive.
Screening Cc1cc(C)c(NC(=O)CS(=O)CC(=O)NCC2CCCO2)c(C)c1 (configuration not stated) returned 697 NFkB inh inactive, Beta apoptosis inactive, Jurkat NFkB inh inactive and Gli-Sufu block inactive.
`Cc1[nH]c(=O)[nH]c(=O)c1CSc1nnc([C@@H](NC(=O)OC(C)(C)C)C(C)C)o1` gave 697 NFkB inh inactive, Beta apoptosis inactive, Jurkat NFkB inh inactive and Gli-Sufu block inactive.
`COc1cnc(-c2ccccn2)nc1N(C)c1ccccc1` gave 697 NFkB inh inactive, Beta apoptosis 91.7, Jurkat NFkB inh inactive and Gli-Sufu block inactive.
Cc1ccc(C)n1-c1nn(S(=O)(=O)c2cccc(C(F)(F)F)c2)c2cccc(F)c12 was read as 697 NFkB inh inactive, Jurkat NFkB inh inactive and Gli-Sufu block inactive.
`COC(=O)c1cccc(NC(=O)Nc2ccc(Cl)c(Cl)c2)c1` gave 697 NFkB inh inactive, Beta apoptosis 82, Jurkat NFkB inh inactive and Gli-Sufu block inactive.
O=C(NCc1cccnc1)/C(=C\c1ccc(-c2cccc(Cl)c2)o1)S(=O)(=O)c1ccccc1 was read as Beta apoptosis 103.8 and Gli-Sufu block inactive.
`CCOC(=O)c1cnc(-n2nc(C)cc2C)nc1NC(C)c1ccccc1` (configuration not stated) gave 697 NFkB inh inactive, Beta apoptosis 88, Jurkat NFkB inh inactive and Gli-Sufu block inactive.
Screening c1ccc(-c2nc(NCC3CCCO3)c3ccccc3n2)nc1 (configuration not stated) returned 697 NFkB inh inactive, Beta apoptosis 115.2, Jurkat NFkB inh inactive and Gli-Sufu block inactive.
For O=C(NC1CCCCC1)C(c1ccncc1)N(C(=O)Cc1cccs1)c1ccccc1 (configuration not stated) the results were 697 NFkB inh inactive, Beta apoptosis inactive, Jurkat NFkB inh inactive and Gli-Sufu block inactive.
For O=C(N/N=C/c1cc([N+](=O)[O-])ccc1O)c1cccc2cc[nH]c12 the results were 697 NFkB inh inactive, Beta apoptosis 100.4, Jurkat NFkB inh inactive and Gli-Sufu block inactive.
`Fc1ccc(NC(=S)N2CCCc3ccccc32)cc1` gave 697 NFkB inh inactive, Beta apoptosis inactive, Jurkat NFkB inh inactive and Gli-Sufu block inactive.
O=C(O)c1ccc(S(=O)(=O)c2ccc3c(c2)C(=O)N(NC(=O)c2ccc(O)cc2)C3=O)cc1 was read as 697 NFkB inh inactive, Jurkat NFkB inh inactive and Gli-Sufu block inactive.
`CCOc1ccc(Nc2c3ccccc3nc3ccccc23)cc1` gave 697 NFkB inh inactive, Beta apoptosis 78.7, Jurkat NFkB inh inactive and Gli-Sufu block inactive.
For CCOc1ccc(Nc2nc(NCC3CCCO3)c3ccccc3n2)cc1 (configuration not stated) the results were 697 NFkB inh inactive, Beta apoptosis inactive, Jurkat NFkB inh inactive and Gli-Sufu block 71.4.
N#CC(C#N)=C(Nc1ccc(F)cc1)SCc1cccc(F)c1 was read as 697 NFkB inh inactive, Beta apoptosis 101.8, Jurkat NFkB inh inactive and Gli-Sufu block inactive.
`CC(=C/c1ccccc1)/C=N/n1cnnc1` gave 697 NFkB inh inactive, Beta apoptosis inactive, Jurkat NFkB inh inactive and Gli-Sufu block inactive.
For CCN(CC)S(=O)(=O)c1ccc(-c2nnc(SCC(=O)N3c4ccccc4CC3C)n2CC)cc1 (configuration not stated) the results were 697 NFkB inh inactive, Jurkat NFkB inh inactive and Gli-Sufu block inactive.
Screening CC(=O)Nc1ccc(NC(=O)Nc2cccc(C)c2C)cc1 returned 697 NFkB inh inactive, Beta apoptosis inactive, Jurkat NFkB inh inactive and Gli-Sufu block inactive.
Cc1ccc(C2=NN(C(=O)c3ccccc3F)C(c3ccccc3F)C2)cc1 (configuration not stated) was read as 697 NFkB inh inactive, Beta apoptosis inactive, Jurkat NFkB inh inactive and Gli-Sufu block inactive.
For Oc1ccc(-c2csc(Nc3ccccn3)n2)cc1 the results were 697 NFkB inh inactive, Jurkat NFkB inh inactive and Gli-Sufu block inactive.
Screening O=C(CSc1nc(-c2ccco2)cc(C(F)(F)F)n1)NC1CCCC1 returned 697 NFkB inh inactive, Beta apoptosis inactive, Jurkat NFkB inh inactive and Gli-Sufu block inactive.
CCOC(=O)C(=Cc1ccc(Br)cc1)C(=O)OCC was read as Beta apoptosis 86 and Gli-Sufu block inactive.
Screening CC(=O)c1ccc(N2CCN(C(=O)c3ccc(OCc4c(C)noc4C)cc3)CC2)cc1 returned 697 NFkB inh inactive, Beta apoptosis inactive, Jurkat NFkB inh inactive and Gli-Sufu block inactive.
For Cc1cnnn1-c1ccc([N+](=O)[O-])cc1 the results were 697 NFkB inh inactive, Beta apoptosis inactive, Jurkat NFkB inh inactive and Gli-Sufu block inactive.
`N#Cc1c(N2CCCC2)nc(N)c2c(N)nc(N3CCCC3)cc12` gave 697 NFkB inh inactive, Beta apoptosis 79.6, Jurkat NFkB inh inactive and Gli-Sufu block inactive.
Oc1cccc(/C=N/NC(=S)Nc2cccnc2)c1O was read as Beta apoptosis 87 and Gli-Sufu block inactive.
`CCOC(=O)c1cnc(-n2nc(C)cc2C)nc1NNc1ncc(-c2ccccc2)cn1` gave 697 NFkB inh inactive, Beta apoptosis 96, Jurkat NFkB inh inactive and Gli-Sufu block inactive.
`CC(C)(C)CC(=O)Nc1ccc(S(=O)(=O)NC2=NCCCCC2)cc1` gave 697 NFkB inh inactive, Beta apoptosis inactive, Jurkat NFkB inh inactive and Gli-Sufu block inactive.
Screening CCN(CC)C(=O)CSCC(=O)Nc1ccccc1 returned 697 NFkB inh inactive, Beta apoptosis inactive, Jurkat NFkB inh inactive and Gli-Sufu block inactive.
Screening Nc1nc(N)c2cc(Sc3ccc4ccccc4c3)ccc2n1 returned 697 NFkB inh inactive, Beta apoptosis 108.7, Jurkat NFkB inh inactive and Gli-Sufu block inactive.
For COc1ccc(/C=C2\SC(=S)N(CCC(=O)NCCCn3ccnc3)C2=O)cc1 the results were 697 NFkB inh inactive, Beta apoptosis inactive, Jurkat NFkB inh inactive and Gli-Sufu block inactive.
Screening CCOC(=O)c1[nH]cnc1N=Nc1c(O)ccc2ccccc12 returned Beta apoptosis 97 and Gli-Sufu block 57.
`Nc1c(C(=O)Nc2ccc(Cl)c(C(=O)O)c2)sc2nc3c(cc12)CCCC3` gave 697 NFkB inh inactive, Beta apoptosis inactive, Jurkat NFkB inh inactive and Gli-Sufu block inactive.
Screening Cc1c(N/N=C(\C#N)C(=O)c2ccc(Cl)cc2)c(=O)n(-c2ccccc2)n1C returned Beta apoptosis 76 and Gli-Sufu block inactive.
For N/C(=N\OC(=O)c1cccc(Cn2cc(C(F)(F)F)ccc2=O)c1)c1ccccc1 the results were 697 NFkB inh inactive, Beta apoptosis 113.0, Jurkat NFkB inh inactive and Gli-Sufu block inactive.
C=CCNC(=O)/C(C#N)=C/c1cn(-c2ccccc2)nc1-c1cccs1 was read as 697 NFkB inh inactive, Beta apoptosis inactive, Jurkat NFkB inh inactive and Gli-Sufu block inactive.
